# From PubChem BioAssay
# Only some compounds are listed: those with a hit (about 11% of all), similar ones and a draw of the others.
# Lmaj promast = inhibitors of Leishmania major promastigote growth; Leishmania major promastigotes, resazurin fluorescence viability; inhibition, % at 10 µM; hit rate 9% among 200,000; AID 1063; in the data active = inhibition above about 50%;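 also: promastigotes grown with compound for 44 hours at 28 °C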
# Insulin prom up = MIN6 insulin promoter up-regulation | MIN6 insulin promoter-GFP reporter, high-content imaging; stronger effect = higher value | z-score at 5 µM | hit rate 0.3% among 190,000;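 active = z-score above 3 at 5 µM with at least 500 cells counted in the well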
# Autophagy HCS = alters autophagy in cells | hit rate 0.98% among 190,000 | calls only at 10 µM (by protocol) | MEF GFP-LC3 puncta imaging; test concentration mostly 10 µM;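 active = percentage of spot-positive cells more than 3 SD above its plate mean, without a fluorescence outlier flag or 80% toxicity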;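 also: spot-positive cell cutoff set from DMSO-treated cells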
# WT yeast gro inh = growth inhibition of WT yeast, mitochondrial fusion screen; mitochondrial fusion phenotypic screen, WT strain; inhibition, % at 10 µM; hit rate 2.1% among 190,000; AID 1362; in the data active = inhibition above about 58%; tested in S. cerevisiae
# Insulin prom inh = TRM-6 insulin promoter activity inhibition; hit rate 0.9% among 130,000; inhibition, % at 2 µM; TRM-6 cells (human fetal islet line), insulin promoter-eGFP reporter, imaging; reporter expression induced with tamoxifen;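 active = inhibition above the mean plus 3 SD, with well images judged a real hit on visual review, cut at about 60% in these data, passing the limit was not always enough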
# L major 1uM = blocks Leishmania major promastigote growth at 1 uM, repeat screen | L. major promastigote growth, resazurin fluorescence, 48 h | inhibition, % at 1 µM | shares compounds with Lmaj promast | hit rate 13% among 1,100;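 active = inhibition above about 50% in both repeat tests, limit read from the data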
# An asterisk follows results filed as active; i = inactive; . = no result given.
SMILES,Lmaj promast,Insulin prom up,Autophagy HCS,WT yeast gro inh,Insulin prom inh,L major 1uM
Cc1ccccc1CC1(CO)CCCN(Cc2ccn[nH]2)C1 (centres undefined),10,-0.09,i,-1,14,.
Cc1c(=O)n(OCc2ccccc2F)c2ccccc2[n+]1[O-],73*,1.1,i,-2,-62,-19
COC(=O)c1cccc2c1-c1ccccc1/C2=N/O,70*,0.89,i,23,3,-29
Cc1ccc(C)c(S(=O)(=O)NCCOC(=O)Nc2sc(=S)n(C)c2C)c1,88*,0.89,i,24,-47,-13
Cc1ccc(S(=O)(=O)/N=C(/Nc2nc(C)cc(C)n2)N2CCOCC2)cc1,0,.,i,-4,-25,.
Cc1cccc(C)c1-n1nnnc1S(=O)(=O)Cc1ccccc1Cl,77*,0.49,i,26,-13,-20
CCC(C)Nc1nc2c(c(=O)n(C)c(=O)n2C)n1Cc1cccc(C)c1 (centres undefined),83*,.,i,-1,-14,-7
NS(=O)(=O)c1ccc(CNC(=O)Cc2ccccc2F)cc1,-9,-0.36,i,-2,.,.
CC1(C)CC(=O)c2cc(C(=O)NNc3ccccc3)c(=O)n(-c3ccccc3)c2C1,52*,.,i,6,-44,11
CC(C)=CC[N+]1(C)CCCCC1,-5,0.53,i,-3,.,.
COc1ccc(NC2SC(=O)N(C)C2=O)cc1 (centres undefined),-1,.,i,-10,42,.
Cc1ccc(-c2cc(-c3n[nH]c(=S)o3)c3ccccc3n2)cc1,56*,0.25,i,28,-41,-10
CSc1nnc(Cc2sc(-c3ccccc3)nc2-c2ccccc2)o1,93*,2.2,i,9,55,-11
Cc1ccc(OC(C)c2nnc(N)s2)cc1Cl (centres undefined),100*,-0.14,i,13,24,-7
Cc1ccc(S(=O)(=O)N2CCCCC2)cc1NC(=O)COc1ccccc1F,5,.,i,9,.,.
Oc1cccc(C(O)CNCc2ccc(-c3ccccc3)cc2)c1 (centres undefined),91*,-0.25,i,17,.,-10
COCCCNCCCCOc1ccc(Br)cc1Cl,98*,-0.73,i,45,-75,76*
CCCCCCNc1nc(-c2ccc(OC)cc2)c(CCC(=O)O)s1,-1,0.66,i,6,.,.
Cc1ccc2c(c1)-c1cc(C)nn1C(c1ccc3c(c1)OCO3)N2 (centres undefined),98*,-0.87,i,-11,-10,95*
CN1CCN(CCCCOc2ccc(F)cc2)CC1,-5,-0.78,i,-2,18,.
Cc1ccc(C(=O)NC(=C(Cl)Cl)S(=O)(=O)c2ccccc2)cc1,72*,0.07,i,-18,-35,-7
CCOc1ccc(C(=O)Nc2c3c(nn2-c2cccc(Cl)c2)CS(=O)C3)cc1 (centres undefined),100*,0.09,i,3,-36,11
Cc1ccc2[nH]c3c(c2c1)CCC3=O,-2,0.65,i,-13,.,.
Cc1ccc(C(O)P(=O)(OC2CCCCC2)OC2CCCCC2)cc1 (centres undefined),89*,-0.37,i,9,-50,13
O=Cc1ccc(-c2cc(Cl)ccc2Cl)[nH]1,25,0.87,i,21,-147,.
SMILES,Lmaj promast,Insulin prom up,Autophagy HCS,WT yeast gro inh,Insulin prom inh,L major 1uM
Fc1ccc(N2CCN(Cc3cnc(Cl)s3)CC2)cc1,6,-0.29,i,3,14,.
CCN(CC)c1ccc(NC(=O)c2ccc(Br)o2)c(C)c1,57*,.,i,6,-24,6
COc1ccc(Cn2nnnc2C(c2cc3cc(C)ccc3[nH]c2=O)N2CCOCC2)cc1 (centres undefined),-8,0.06,i,-11,.,.
CC(=O)Nc1ccc2nc(CN3CCN(Cc4ccc(F)cc4)C(CCO)C3)ccc2c1 (centres undefined),-4,0.82,i,11,.,.
CC1=C(C(=O)Nc2cc(-c3cccc(F)c3)[nH]n2)C2(CCCCC2)OC1=O,100*,0.74,i,-1,.,89*
COCC(=O)NC1CCN(C(=O)NCc2ccccc2)CC1,-1,-0.35,i,-1,-17,.
COCCNC(=O)c1cn(C)c2ccccc2c1=O,2,0.09,i,-3,0,.
Cc1ccc(NC(=O)CC(NCC2CCCO2)C(=O)O)cc1C (centres undefined),-7,.,i,-13,-19,.
COCCCn1[nH]c2c3c(ccc2c1=O)C(=O)c1ccccc1C3=O,94*,-0.76,i,14,-7,7
